“And” between values parts separate entries of the source, which are not always exact repeats. Identical values can stand only once. Inconclusive results are not listed. The source made the active and inactive calls. Unless noted, the call rests on the fitted dose curve; in most records, active means well fitted curve in the direction sought with a large enough effect; inconclusive means small, poorly fitted or top-dose-only effect, or another doubt; inactive means no such curve, though single readings can be large; an effect the other way counts as inactive or inconclusive.
Key:
[1] = qHTS assay for small molecule agonists of the antioxidant response element (ARE) signaling pathway measured by Nrf2-dependant transcriptional activity - cell viability counter screen (AID 720653; active means well fitted curve in the direction sought with a large enough effect in the repeat runs; an effect the other way counts as inactive or inconclusive; further: potency means the concentration at half of the fitted maximal effect; on max response: on the % scale 0 is the no-effect control and ±100 the full control effect); conditions: ARE-bla HepG2 viability, CellTiter-Glo ATP luminescence, 16 h; max response: stronger effect = lower value
Outline: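 ARE-bla HepG2 cells treated with compounds for 16 h at 37C; this counter screen measures viability as intracellular ATP by CellTiter-Glo luminescence after 30 min at room temperature.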

[2] = qHTS Assay for Identifying Gametocytocidal Compounds (AID 743244); further: potency means the concentration at half of the fitted maximal effect;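 on max response: on the % scale 0 is the no-effect control and ±100 the full control effect; actives lower the fluorescent signal which means gametocytes are killed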; conditions: P. falciparum 3D7 stage III-V gametocytes, alamarBlue, 72 h; max response: stronger effect = lower value
Outline: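 3D7 gametocytes, stages III–V, 20,000/well; cpd 72 h, 37 °C/5% CO2; + alamarBlue 24 h; fluor. Ex 525/Em 598.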

[3] = qHTS assay for cell viability of HEK293 cells (AID 743288); conditions: ATP luminescence (CellTiter-Glo), 18 h, stronger effect = lower value; further: on the % scale 0 is the no-effect control and ±100 the full control effect; nearly all actives have a fitted effect of over 50% in size
Outline: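 Steps: plate 2,000 parental HEK293 cells per well; incubate ≥5 h, 37 C; add compounds in DMSO; incubate 18 h, 37 C; add CellTiter-Glo; wait 30 min at room temperature; read luminescence.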

[4] = qHTS assay for cell viability of the p53RE-bla HCT-116 cell line (AID 743292); further: on the % scale 0 is the no-effect control and ±100 the full control effect; nearly all actives have a fitted effect of over 55% in size
Outline: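 Compound-exposed HCT-116 (p53RE-bla) cells, 4,000 per well, were kept 16 h at 37 C following a 5 h preincubation. Cell number was estimated from total ATP by CellTiter-Glo luminescence read after 30 min at room temperature.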

[5] = target: T1, Hexokinase-4 (Homo sapiens) + Glucokinase regulatory protein (Homo sapiens) (UniProt P35557+Q14397); test: qHTS assay for inhibitors of recombinant human GCK-GKRP interaction: Diaphorase-coupled assay (AID 743205)
T1 sequence (P35557 whole entry, looked up): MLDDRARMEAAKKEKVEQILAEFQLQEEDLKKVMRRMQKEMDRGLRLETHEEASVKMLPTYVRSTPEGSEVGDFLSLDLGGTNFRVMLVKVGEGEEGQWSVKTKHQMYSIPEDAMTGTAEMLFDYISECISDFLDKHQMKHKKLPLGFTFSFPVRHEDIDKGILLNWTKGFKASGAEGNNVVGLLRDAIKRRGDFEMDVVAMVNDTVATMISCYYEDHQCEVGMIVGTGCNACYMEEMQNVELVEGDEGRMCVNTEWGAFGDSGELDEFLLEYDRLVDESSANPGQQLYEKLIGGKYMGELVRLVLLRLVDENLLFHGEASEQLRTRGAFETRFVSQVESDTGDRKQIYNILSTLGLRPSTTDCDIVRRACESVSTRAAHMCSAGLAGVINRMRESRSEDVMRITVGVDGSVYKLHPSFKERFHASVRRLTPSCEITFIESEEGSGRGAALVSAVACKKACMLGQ
T1 sequence (Q14397 whole entry, looked up): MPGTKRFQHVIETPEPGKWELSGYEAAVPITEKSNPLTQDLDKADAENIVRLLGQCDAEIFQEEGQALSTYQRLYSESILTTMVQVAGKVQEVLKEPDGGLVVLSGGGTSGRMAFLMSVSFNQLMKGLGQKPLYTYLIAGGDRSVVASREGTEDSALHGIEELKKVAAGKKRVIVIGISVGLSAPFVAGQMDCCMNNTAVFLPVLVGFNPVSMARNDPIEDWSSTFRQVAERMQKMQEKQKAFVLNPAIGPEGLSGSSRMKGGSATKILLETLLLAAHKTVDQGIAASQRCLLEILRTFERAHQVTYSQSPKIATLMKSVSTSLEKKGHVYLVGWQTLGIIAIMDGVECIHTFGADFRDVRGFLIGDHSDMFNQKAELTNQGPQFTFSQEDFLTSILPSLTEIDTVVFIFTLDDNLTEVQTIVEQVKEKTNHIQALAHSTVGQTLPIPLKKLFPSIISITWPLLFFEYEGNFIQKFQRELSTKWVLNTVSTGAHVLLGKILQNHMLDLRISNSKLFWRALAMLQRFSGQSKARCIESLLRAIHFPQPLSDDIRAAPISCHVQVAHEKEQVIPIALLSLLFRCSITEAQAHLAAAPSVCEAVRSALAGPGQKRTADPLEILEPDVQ
Outline: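 Compounds pre-incubated 20 min with substrate, then 10 nM GST-GCK with 10 nM FLAG-GKRP added. GCK activity coupled via G6PDH and diaphorase to resorufin (5 mM glucose, 0.4 mM ATP, 0.15 mM NADP+, pH 7.6), read kinetically over 30 minutes at Ex 525/Em 590 nm.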

[6] = target: T1, Hexokinase-4 (Homo sapiens) + Glucokinase regulatory protein (Homo sapiens); test: qHTS assay for inhibitors of recombinant human GCK-GKRP interaction: ADP-Glo assay (AID 743206);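 further: plate controls were DMSO plus enzyme for no effect and no enzyme for full effect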
Outline: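 Pin-transferred compounds meet a 15 nM GST-GCK/15 nM FLAG-GKRP/2 uM S6P mix (dispense concentrations). ATP is then added to 0.4 mM final with 5 mM glucose, and the reaction runs 60 min at room temperature. ADP is quantified luminescently.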

[7] = target: T1, Hexokinase-4 (Homo sapiens) + Glucokinase regulatory protein (Homo sapiens); test: qHTS assay for inhibitors of recombinant human GCK-GKRP interaction: HTRF assay (AID 743207);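 further: 0% = DMSO with GCK present and -100% = DMSO wells lacking GCK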
Outline: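 HTRF binding of 5 nM GST-GCK and 5 nM FLAG-GKRP with 2 uM S6P in pH 7.1 Hepes buffer (MgCl2, KCl, DTT, Tween 20, BSA). Anti-FLAG XL665 and anti-GST donor added, 60 min at room temperature; 665/615 nm read, normalized to with- and without-GCK controls.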

[8] = qHTS profiling for inhibitors of Plasmodium falciparum (3D7) proliferation (AID 743322);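 further: infected erythrocytes exposed to compound for 72 h before lysis; 100% = DMSO vehicle wells and 0% = 0.29 µM artemisinin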; conditions: P. falciparum 3D7 proliferation; at 28.7 µM (top of the series)
Outline: (§1)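 Parasite DNA was quantified by SYBR Green I fluorescence (ex 485, em 535 nm) after overnight lysis in saponin/Triton buffer at room temperature. Cultures at 0.3% parasitemia and 2.5% hematocrit were first exposed to compound for 72 h at 37 C; signals were normalised to artemisinin (0.29 uM) and vehicle wells.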

[9] = qHTS profiling for inhibitors of Plasmodium falciparum (DD2) proliferation (AID 743323; call rule not given here); conditions: lower = more inhibition; at 28.7 µM (top of the series)
Outline: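 Parasite DNA quantified by SYBR Green fluorescence (ex 485, em 535 nm) after saponin/Triton lysis and overnight dark incubation. Cultures: 0.3% parasitemia, 2.5% hematocrit, 72 h, 37 C; data scaled between DMSO and 0.29 uM artemisinin.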

[10] = qHTS profiling of the MIPE4 collection as inhibitors of Plasmodium falciparum (3D7) proliferation (AID 743344; call rule not given here;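 further: scaled between DMSO vehicle wells and 0.29 µM artemisinin as full inhibition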); conditions: P. falciparum 3D7 in erythrocytes, SYBR Green DNA fluorescence, 72 h; at 28.5 µM (top of the series) unless noted
Outline: as §1

Cc1cc(C(C)(C)C)c(O)c(C(C)(C)C)c1
inactive: max response [1] -5.59% and 4.89% | max response [2] -17.9% | max response [3] -0.0848% and 0.626% | Potency [4]

Brc1ccccc1-c1ccccc1
inactive: max response [1] 3.59% | max response [2] -19.3% | max response [3] -7.8% | Potency [4]

CCCC(=O)c1cc(O)c(O)cc1O
inactive: max response [1] -22.5% | max response [2] 30.2% | max response [3] -20% | Potency [4]

OCCOCCN1CCN(C(c2ccccc2)c2ccc(Cl)cc2)CC1 (stereo not drawn)
inactive: max response [1] -5.74% | max response [2] -10.6% | max response [3] -17.9% | Potency [4]

Oc1ccccc1
inactive: max response [1] -6.78% and -2.25% and 3.75% | max response [2] 2.14% | max response [3] -3.62% and -6.12% and 4.72% | Potency [4]

CC(C)C(C)(C)C(C)(C)C(C)(C)S
inactive: max response [1] -4.36% and 4.23% | max response [2] 40.1% | max response [3] 6.58% and -3.43% | Potency [4]

O=C(Oc1ccccc1)c1cccc(C(=O)Oc2ccccc2)c1
inactive: max response [1] -2.16% | max response [2] -7.52% | max response [3] -18.4% | Potency [4]

Brc1ccc([C@H]2CN3CCSC3=N2)cc1
inactive: outcome [5] | outcome [6] | outcome [7] | max response [2] 13.2%

CCCCCCCCCCCCCCCC[n+]1ccccc1
inactive: max response [1] -10.4% | max response [3] -27.3% | Potency [4]

COc1cccc2c1[C@@H]1CN(CCCCn3c(=O)[nH]c4c(sc5ncc(-c6ccccc6)nc54)c3=O)C[C@@H]1CO2
inactive: outcome [5] | outcome [6] | outcome [7] | max response [2] 22.3%

O=C1NC(c2cccc([N+](=O)[O-])c2)=CCN1c1ccccc1O
inactive: outcome [5] | outcome [6] | outcome [7] | max response [2] 21.2%

O=[N+]([O-])c1ccc(-c2nc(-c3ccc(F)cc3)c(-c3ccncc3)[nH]2)cc1
inactive: outcome [5] | outcome [6] | outcome [7] | max response [2] -10.7%

O=C1NC(=O)/C(=C/c2ccc3c(c2)OC(F)(F)O3)S1
inactive: outcome [5] | outcome [6] | outcome [7] | max response [2] -20.1%

Nc1c2ccccc2nc2ccccc12
active: Potency [1] 31.6 µM | Potency [2] 10 µM
inactive: Potency [4]

COC(=O)c1c(Cl)c(Cl)c(C(=O)OC)c(Cl)c1Cl
inactive: max response [1] -11.1% | max response [3] -7.06% | Potency [4]

CC(C)(C)c1ccc(O)c(O)c1
inactive: max response [1] -2.01% and -13.6% | max response [3] -4.72% and -5.96% | Potency [4]

OCc1c[nH]c2ccccc12
inactive: max response [1] 3.93% | max response [3] 5.55% | Potency [4]

CC(C)N(CCC(=O)c1ccc2ccccc2c1)Cc1ccccc1
inactive: outcome [5] | outcome [6] | outcome [7]

Cc1ccc(O)cc1
inactive: max response [1] -5.41% | max response [2] -13.3% and 9.92% | max response [3] 0.239% | Potency [4]

N[C@@H](Cn1ccc(=O)c(O)c1)C(=O)O
inactive: outcome [5] | outcome [6] | outcome [7] | max response [2] 9.87%

C1=CC2C3C=CC(C3)C2C1 (stereo not drawn)
inactive: max response [1] -2.11% | max response [2] -11.9% | max response [3] -14.2% | Potency [4]

Cc1ncc(CO)c(CO)c1O
inactive: max response [1] -5.07% | max response [2] -15.9% | max response [3] -15.6% | Potency [4]

O=C(Oc1ccccc1)c1ccccc1O
inactive: max response [1] -7.62% and 5.57% | max response [2] 7.75% | max response [3] 1.49% and 4.97% | Potency [4]

Cc1nn(-c2ccccc2)c(C)c1/C=N/N1CCN(Cc2ccccc2)CC1
inactive: outcome [5] | outcome [6] | outcome [7] | max response [2] 1.48%

Nc1ccc(O)cc1
inactive: max response [1] -19.2% | max response [3] -8.77% | Potency [4]

CCCCCCCCCCCC[N+](C)(C)Cc1ccccc1
inactive: max response [1] -5.65% | max response [3] -18.2% | Potency [4]
active: Potency [2] 5.01 µM

CN(C)c1cc2c(Nc3ccc4c(cnn4Cc4ccccc4)c3)ncnc2cn1
inactive: outcome [5] | outcome [6] | outcome [7]

CCCCC(CC)COC(=O)c1ccccc1C(=O)O (stereo not drawn)
inactive: max response [1] 4.74% and -13.7% | max response [2] -17.7% | max response [3] -6.66% and 0.856% | Potency [4]

O=C(c1ccccc1)c1ccccc1
inactive: max response [1] 6.09% and -10.7% | max response [2] -8.14% | max response [3] -5.39% and 4.23% | Potency [4]

O=C(NO)c1ccccc1
inactive: max response [1] -9.7% | max response [2] 14.9% | max response [3] -10.3% | Potency [4]

c1ccc2occc2c1
inactive: max response [1] 3.88% and -20.4% and 16.8% | max response [2] -7.52% | max response [3] -2.02% and -29.2% and -7.14% | Potency [4]

COc1cc(C=O)ccc1O
inactive: max response [1] -6.02% and -3.47% | max response [2] 16.9% | max response [3] -1.87% and -5.65% | Potency [4]

CC(C)(c1ccc(O)cc1)c1ccc(O)cc1
inactive: max response [1] -12.4% and -0.346% and -0.0074% | max response [2] -6.17% | max response [3] 0.899% and -7.06% and -9.11% | Potency [4]

COc1ccccc1N1CCN(CCN2C(=O)CC3(CCCC3)CC2=O)CC1
inactive: outcome [5] | outcome [6] | outcome [7] | max response [2] 21.4%

CC(=O)OC/C=C(C)/C=C/C=C(C)/C=C/C1=C(C)CCCC1(C)C
inactive: max response [1] 6.19% and 7.05% | max response [2] -2.65% | max response [3] -22.5% and -3.76% | Potency [4]

NC(N)=NCCCCN=C(N)N
inactive: outcome [5] | outcome [6] | outcome [7] | max response [2] 2.24% and 15.3%

Clc1ccc2c(c1)N=C(N1CCNCC1)c1ccccc1N2
inactive: outcome [5] | outcome [6] | outcome [7]

CN1C(=O)c2ccccc2C1=O
inactive: max response [1] -2.52% | max response [2] 10.3% | max response [3] -9.41% | Potency [4]

Nc1cccc2c(N)cccc12
inactive: max response [3] -10.7% and -9.55%

O=C(Nc1ccc(Cl)cc1)Nc1ccc(Cl)c(Cl)c1
-0.0718%: activity, percent of control [9]
-1.23%: remaining parasite growth % (stronger effect = lower value) [8]

NCC[C@H](O)C(=O)N[C@@H]1C[C@H](N)[C@@H](O[C@H]2O[C@H](CN)[C@@H](O)[C@H](O)[C@@H]2O)[C@H](O)[C@@H]1O[C@H]1O[C@H](CO)[C@@H](O)[C@H](N)[C@@H]1O
98% [at 0.217 µM]: parasite growth, % of DMSO control [10]

CC(NCCC(c1ccccc1)c1ccccc1)c1ccccc1 (stereo not drawn)
9.45%: parasite growth, % of DMSO control [10]

Reference: PubChem BioAssay (NCATS)
